The text below walks through data of PubChem BioAssay (EPA / NIEHS).

Active and inactive are the calls of the source. Rule for the calls: active = hit-call score of the fitted dose curve at least 0.9, where 1 is the maximum; inactive = score below 0.9.

Read-out in test [1]: Matrix Metallopeptidase 9 (MMP9), MMP9 (gene 4318)
Briefly: BSK_KF3CT_MMP9: BioMAP Diversity Plus: KF3CT Assay for Matrix Metallopeptidase 9 (MMP9) Biomarker Activity (AID 2283074). Particulars: primary human keratinocytes with fibroblasts; actives raise or lower the signal. In outline:
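Keratinocyte plus foreskin fibroblast human primary skin co-culture was dosed with chemical and MMP-9 was quantified by ELISA 24 h later. Bidirectional curve fitting used DMSO as negative control and activity baseline.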

Read-out in test [2]: urokinase plasminogen activator (uPA), PLAU (gene 5328)
Briefly: BSK_KF3CT_uPA: BioMAP Diversity Plus: KF3CT Assay for urokinase plasminogen activator (uPA) Biomarker Activity (AID 2283075). Particulars: primary human keratinocytes with fibroblasts; actives raise or lower the signal. The method, boiled down: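 Human keratinocyte plus foreskin fibroblast primary co-culture exposed to chemical for 24 h. uPA levels were quantified by ELISA, and activity was fitted bidirectionally against a DMSO negative-control baseline.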

Read-out in test [3]: CD40, CD40 (gene 958)
Description: BSK_LPS_CD40: BioMAP Diversity Plus: LPS Assay for CD40 Biomarker Activity (AID 2283076). The conditions noted are these: primary human HUVEC with PBMC; actives raise or lower the signal. In outline:
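Primary human umbilical vein endothelial cells co-cultured with peripheral blood mononuclear cells, LPS-stimulated, were dosed with chemical and read 24 h later. CD40 levels were measured by ELISA and fitted bidirectionally against DMSO as negative control and baseline.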

Read-out in test [4]: E-selectin (Homo sapiens) (UniProt P16581)
Briefly: BSK_LPS_Eselectin: BioMAP Diversity Plus: LPS Assay for Eselectin Biomarker Activity (AID 2283077). Particulars: primary human HUVEC with PBMC; actives raise or lower the signal. In outline:
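Human umbilical vein endothelial cells co-cultured with peripheral blood mononuclear cells under LPS stimulation; E-selectin measured by ELISA 24 h after chemical dosing. Activity fitted bidirectionally against DMSO as negative control and baseline.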

Read-out in test [5]: Interleukin-8 (IL8), CXCL8 (gene 3576)
Description: BSK_LPS_IL8: BioMAP Diversity Plus: LPS Assay for Interleukin-8 (IL8) Biomarker Activity (AID 2283078). The conditions noted are these: primary human HUVEC with PBMC; actives raise or lower the signal. The method, boiled down:
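Human umbilical vein endothelial cells co-cultured with PBMC were stimulated with LPS; IL-8 levels were measured by ELISA 24 h after chemical dosing. Activity was fitted bidirectionally against DMSO as negative control and baseline.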

The nature of test [6]: BSK_LPS_SRB: Viability Assessment in the BioMAP Diversity Plus: LPS Assay (AID 2283079).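 Note: total protein by sulforhodamine B absorbance as a cytotoxicity measure; measured one day after compound addition; fitted in both directions against DMSO so loss or gain of signal counts.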 Particulars: primary human HUVEC with PBMC. The method, boiled down: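 Human umbilical vein endothelial cells co-cultured with PBMC (LPS system) were dosed for 24 h. Total protein was stained with 0.1% sulforhodamine B after 10% TCA fixation, read at 560 nm, and fitted bidirectionally against DMSO baseline.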

Read-out in test [7]: Monocyte Chemoattractant Protein-1 (MCP1), CCL2 (gene 6347)
Description: BSK_LPS_MCP1: BioMAP Diversity Plus: LPS Assay for Monocyte Chemoattractant Protein-1 (MCP1) Biomarker Activity (AID 2283081). The conditions noted are these: primary human HUVEC with PBMC; actives raise or lower the signal. The method, boiled down: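 HUVEC plus PBMC co-culture (human primary cells, LPS system) exposed to test chemical for 24 h; MCP-1 measured by ELISA. Bidirectional curve fitting against DMSO baseline; parallel SRB total-protein staining flags overt cytotoxicity.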

Test [8] in a line: BSK_LPS_PGE2: BioMAP Diversity Plus: LPS Assay for Prostaglandin E2 (PGE2) Biomarker Activity (AID 2283082). The conditions noted are these: primary human HUVEC with PBMC; actives raise or lower the signal. In outline:
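Endpoint derived from bidirectional curve fitting versus DMSO of ELISA-measured PGE2 in LPS-stimulated human primary vascular co-culture (HUVEC with PBMC) harvested at 24 h.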

Read-out in test [9]: Macrophage colony-stimulating factor (MCSF), CSF1 (gene 1435)
Description: BSK_LPS_MCSF: BioMAP Diversity Plus: LPS Assay for Macrophage colony-stimulating factor (MCSF) Biomarker Activity (AID 2283083). The conditions noted are these: primary human HUVEC with PBMC; actives raise or lower the signal. In outline: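 Human umbilical vein endothelial cells co-cultured with peripheral blood mononuclear cells were exposed to compound for 24 h. M-CSF levels were measured by ELISA, and bidirectional curve fitting used DMSO as the negative control and baseline.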

Read-out in test [10]: Tissue Factor, F3 (gene 2152)
Description: BSK_LPS_TissueFactor: BioMAP Diversity Plus: LPS Assay for Tissue Factor Biomarker Activity (AID 2283084). Particulars: primary human HUVEC with PBMC; actives raise or lower the signal. The method, boiled down:
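Human umbilical vein endothelial cells co-cultured with peripheral blood mononuclear cells were dosed and stimulated with LPS. Cell-surface CD142 was quantified by ELISA at 24 h. Activity was fitted bidirectionally against DMSO baseline.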

Read-out in test [11]: Tumor necrosis factor (Homo sapiens) (UniProt P01375)
Description: BSK_LPS_TNFa: BioMAP Diversity Plus: LPS Assay for Tumour Necrosis Factor alpha (TNFa) Biomarker Activity (AID 2283085). The conditions noted are these: primary human HUVEC with PBMC; actives raise or lower the signal. In outline:
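Primary human vascular co-culture of HUVEC and PBMC; TNFa ELISA 24 h after treatment, analysed as increase or decrease relative to DMSO control.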

Read-out in test [12]: CD38, CD38 (gene 952)
Description: BSK_SAg_CD38: BioMAP Diversity Plus: SAg Assay for CD38 Biomarker Activity (AID 2283087). The conditions noted are these: primary human HUVEC with PBMC; actives raise or lower the signal. The method, boiled down: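 Fluorescence ELISA of cell-surface CD38 served as the read-out, with either increase or decrease fitted against DMSO controls. Cells were a human umbilical vein endothelium plus PBMC co-culture under SEB/TSST-1 stimulation, measured 24 h after dosing.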

Read-out in test [13]: CD40, CD40 (gene 958)
Description: BSK_SAg_CD40: BioMAP Diversity Plus: SAg Assay for CD40 Biomarker Activity (AID 2283088). Particulars: primary human HUVEC with PBMC; actives raise or lower the signal. The method, boiled down: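 Human umbilical vein endothelial cells co-cultured with PBMC; CD40 levels measured by ELISA with fluorescence read-out 24 h after chemical dosing. Gain or loss of signal fitted bidirectionally against DMSO baseline.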

Read-out in test [14]: CD69, CD69 (gene 969)
Briefly: BSK_SAg_CD69: BioMAP Diversity Plus: SAg Assay for CD69 Biomarker Activity (AID 2283089).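 For AC50: cell surface CD69 protein quantified by ELISA with fluorescence detection.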 Particulars: primary human HUVEC with PBMC; actives raise or lower the signal. The method, boiled down:
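Endothelial/PBMC co-culture; chemical added; 24 h incubation; CD69 ELISA with fluorescence detection; bidirectional fit vs DMSO.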

Read-out in test [15]: Monocyte Chemoattractant Protein-1 (MCP1), CCL2 (gene 6347)
Briefly: BSK_SAg_MCP1: BioMAP Diversity Plus: SAg Assay for Monocyte Chemoattractant Protein-1 (MCP1) Biomarker Activity (AID 2283090). Particulars: primary human HUVEC with PBMC; actives raise or lower the signal. In outline: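 MCP-1 levels in the endothelial–PBMC SAg co-culture were quantified by ELISA at 24 h post-dosing; both increases and decreases versus DMSO scored. Cytotoxicity monitored by SRB total protein in parallel cultures.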

Read-out in test [16]: E-selectin (Homo sapiens) (UniProt P16581)
Description: BSK_SAg_Eselectin: BioMAP Diversity Plus: SAg Assay for Eselectin Biomarker Activity (AID 2283091). Particulars: primary human HUVEC with PBMC; actives raise or lower the signal. The method, boiled down:
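HUVEC co-cultured with PBMC, compound dosed then read at 24 h; E-selectin measured by ELISA. Activity fitted bidirectionally against DMSO as negative control and baseline.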

Read-out in test [17]: Monokine induced gamma interferon (MIG), CXCL9 (gene 4283)
Description: BSK_SAg_MIG: BioMAP Diversity Plus: SAg Assay for Monokine induced gamma interferon (MIG) Biomarker Activity (AID 2283092). Particulars: primary human HUVEC with PBMC; actives raise or lower the signal. The method, boiled down:
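Measures CXCL9 protein by ELISA in a human vascular primary-cell co-culture (umbilical vein endothelium with PBMC) 24 h after chemical addition. Activity is scored up or down from the DMSO control.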

Test [18] in a line: BSK_SAg_PBMCCytotoxicity: PBMC Cytotoxicity Assessment in the BioMAP Diversity Plus: SAg Assay (AID 2283093).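 For AC50: PBMC superantigen activated with SEB plus TSST-1 one hour after compound addition.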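 Note: PBMC viability measured as Alamar Blue reduction fluorescence at 546/580 nm; fitted both ways against DMSO so a hit may be loss or gain of signal.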 Particulars: primary human HUVEC with PBMC. The method, boiled down: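 Human umbilical vein endothelial cells co-cultured with PBMC; PBMC (75,000/well) pre-treated with compound 1 h, then activated with SEB and TSST-1 (20 ng/mL final each) for 90 h. Alamar Blue added 6 h, fluorescence 546/580 nm; bidirectional fit versus DMSO.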

Read-out in test [19]: Vascular cell adhesion molecule 1 (VCAM1), VCAM1 (gene 7412)
Briefly: BSK_LPS_VCAM1: BioMAP Diversity Plus: LPS Assay for Vascular cell adhesion molecule 1 (VCAM1) Biomarker Activity (AID 2283086). The conditions noted are these: primary human HUVEC with PBMC; actives raise or lower the signal. In outline:
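Primary human vascular co-culture (umbilical vein endothelium plus PBMC) stimulated with LPS received chemical; 24 h later VCAM-1 was read by ELISA. Overt cytotoxicity was assessed by sulforhodamine B staining of parallel cultures at the same time point.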

Sequence of Tumor necrosis factor (Homo sapiens) (P01375 whole entry, looked up): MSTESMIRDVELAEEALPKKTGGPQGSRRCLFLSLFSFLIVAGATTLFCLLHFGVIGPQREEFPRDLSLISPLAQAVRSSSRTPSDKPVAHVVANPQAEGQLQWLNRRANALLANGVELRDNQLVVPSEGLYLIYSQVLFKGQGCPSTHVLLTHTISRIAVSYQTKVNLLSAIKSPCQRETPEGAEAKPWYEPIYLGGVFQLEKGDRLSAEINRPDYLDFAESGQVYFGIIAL
Sequence of E-selectin (Homo sapiens) (P16581 whole entry, looked up): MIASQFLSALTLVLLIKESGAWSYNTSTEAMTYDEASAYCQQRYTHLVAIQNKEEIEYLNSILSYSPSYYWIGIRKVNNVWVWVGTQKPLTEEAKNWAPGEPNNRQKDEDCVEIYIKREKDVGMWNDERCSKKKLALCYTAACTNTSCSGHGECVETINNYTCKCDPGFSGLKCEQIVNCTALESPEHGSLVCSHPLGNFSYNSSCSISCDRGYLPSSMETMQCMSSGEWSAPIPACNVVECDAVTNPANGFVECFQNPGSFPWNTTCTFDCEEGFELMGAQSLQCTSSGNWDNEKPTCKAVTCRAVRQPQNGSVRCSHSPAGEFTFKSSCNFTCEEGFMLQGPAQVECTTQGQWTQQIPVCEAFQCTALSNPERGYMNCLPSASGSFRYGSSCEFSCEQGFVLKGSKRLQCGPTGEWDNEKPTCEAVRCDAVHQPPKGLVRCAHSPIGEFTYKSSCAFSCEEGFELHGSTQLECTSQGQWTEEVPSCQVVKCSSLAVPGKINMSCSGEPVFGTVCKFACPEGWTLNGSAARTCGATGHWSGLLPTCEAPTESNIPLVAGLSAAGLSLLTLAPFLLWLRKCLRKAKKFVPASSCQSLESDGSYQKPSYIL

With `CCC(=O)C(CC(C)N(C)C)(c1ccccc1)c1ccccc1` (configuration not stated), the result in test [1], in test [2], in test [3], in test [4], in test [5] and in test [6] was inactive. The outcome in [7], in [8], in test [9], in test [10], in test [11] and in [12] was inactive. The result in test [13], in test [14], in [15], in test [16], in [17] and in [18] was inactive.

For the molecule `OCc1ccco1`, the result in [1], in [2], in test [3], in [4], in [5] and in test [6] was inactive. Also, the outcome in [7], in test [8], in test [9], in [10], in test [11] and in test [19] was inactive. Besides, the result in test [12], in [13], in [14], in test [15], in test [16] and in test [17] was inactive. Also, the outcome in test [18] was inactive.

One may read the AC50 as the concentration at which the activity in the assay is half-maximal. Take `COP(=S)(OC)Oc1cc(Cl)c(Cl)cc1Cl`: the outcome in test [1], in [2], in test [3], in test [4], in [5] and in test [6] was inactive. For the same molecule, the outcome in test [7], in test [8], in [9], in [10], in [19] and in test [12] was inactive. Further, the outcome in test [13], in test [14], in test [15], in test [17] and in test [18] was inactive. Besides, the concentration at half-maximal activity (AC50) in test [11] was 32.6 µM (active); in test [16], 5.51 µM (active).

For `CCOP(=S)(OCC)Oc1nc(Cl)c(Cl)cc1Cl`, the result in test [1], in [2], in test [4], in test [5], in test [6] and in [7] was inactive. The outcome in test [8], in test [10], in test [11] and in test [17] was inactive. In addition, the AC50 in [3] is 20 µM (active); in [9], 20 µM (active); in test [12] it was 32.3 µM (active); in test [13], 33.1 µM (active); in test [14] it was 20 µM (active); in [15], 30.1 µM (active). Also, the concentration at half-maximal activity (AC50) in test [16] was 28 µM (active); in [18], 34.3 µM (active).

`CC(C)c1ccc(CO)cc1`: the result in test [1], in test [2], in [3], in test [4], in test [5] and in test [6] was inactive. Further, the outcome in [7], in test [8], in test [9], in test [10], in test [11] and in [12] was inactive. Also, the result in test [13], in test [14], in test [15], in [16], in test [17] and in test [18] was inactive.
